Test results taken from PubChem BioAssay (NCATS).
“And” between values parts separate entries of the source, which are not always exact repeats. Equal values may be shown once. Records with an inconclusive call do not appear. The source made the active and inactive calls. Calls come from the whole dose curve; as a rule, active = well fitted curve in the direction sought with a large enough effect; inconclusive = small, poorly fitted or top-dose-only effect, or another doubt; inactive = no such curve, though single readings can be large; an effect the other way counts as inactive or inconclusive.

Assays:
MCC-26 = experiment: qHTS assay to identify novel small-molecules to repurpose for Merkel cell carcinoma treatment (AID 1296009); conditions: MCC and control cell lines, CellTiter-Glo viability, 72 h; series mostly up to 46 µM; note: nearly all actives have a fitted effect of over 60% in size
Outline: (§1)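 After compound transfer in DMSO, plates were kept 72 hr at 37 degree celsius. Luminescent ATP signal from CellTiter-Glo served as viability measure, normalized against DMSO and no-cell controls.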

MKL-1 = experiment: as above; conditions: MCC and control cell lines, CellTiter-Glo viability, 72 h; series mostly up to 46 µM
Outline: as §1

MKL-2 = experiment: as above; conditions: MCC and control cell lines, CellTiter-Glo viability, 72 h; series mostly up to 46 µM
Outline: as §1

UISO = experiment: as above; conditions: MCC and control cell lines, CellTiter-Glo viability, 72 h; series mostly up to 46 µM
Outline: as §1

WaGa = experiment: as above; conditions: MCC and control cell lines, CellTiter-Glo viability, 72 h; series mostly up to 46 µM
Outline: as §1

C33A = experiment: Primary qHTS to identify gynecologic anti-cancer compounds using libraries of approved drugs and bioactive compounds (AID 1345084); conditions: Gynecologic cancer cell panel viability, ATPlite luminescence, 48 h; series mostly up to 57.5 µM; note: nearly all actives have a fitted effect of over 55% in size
Outline: (§2)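 Cytotoxicity screen measuring ATP content by luciferase luminescence. Each compound is applied at five concentrations for 48 h at 37 C with 5% CO2.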

CAOV3 = experiment: as above; conditions: Gynecologic cancer cell panel viability, ATPlite luminescence, 48 h; series mostly up to 57.5 µM
Outline: as §2

CASKI = experiment: as above; conditions: Gynecologic cancer cell panel viability, ATPlite luminescence, 48 h; series mostly up to 57.5 µM
Outline: as §2

Es-2 = experiment: as above; conditions: Gynecologic cancer cell panel viability, ATPlite luminescence, 48 h; series mostly up to 57.5 µM
Outline: as §2

HeLa = experiment: as above; conditions: Gynecologic cancer cell panel viability, ATPlite luminescence, 48 h; series mostly up to 57.5 µM
Outline: as §2

Hek293T = experiment: as above; conditions: Gynecologic cancer cell panel viability, ATPlite luminescence, 48 h, control line for the selectivity index; series mostly up to 57.5 µM
Outline: as §2

JEG-3 = experiment: as above; conditions: Gynecologic cancer cell panel viability, ATPlite luminescence, 48 h; series mostly up to 57.5 µM
Outline: as §2

OV90 = experiment: as above; conditions: Gynecologic cancer cell panel viability, ATPlite luminescence, 48 h; series mostly up to 57.5 µM
Outline: as §2

PA-1 = experiment: as above; conditions: Gynecologic cancer cell panel viability, ATPlite luminescence, 48 h; series mostly up to 57.5 µM
Outline: as §2

SKOV3 = experiment: as above; conditions: Gynecologic cancer cell panel viability, ATPlite luminescence, 48 h; series mostly up to 57.5 µM
Outline: as §2

Tov-21-G = experiment: as above; conditions: Gynecologic cancer cell panel viability, ATPlite luminescence, 48 h; series mostly up to 57.5 µM
Outline: as §2

Tov112D = experiment: as above; conditions: Gynecologic cancer cell panel viability, ATPlite luminescence, 48 h; series mostly up to 57.5 µM
Outline: as §2

[1] = Drug repurposing screens with cells derived from glioblastoma tumor samples (AID 1345199); conditions: GBM patient neurospheres viability, ATP luminescence, 48 h; note: nearly all actives have a fitted effect of over 40% in size
Outline: (§3)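 Four patient lines of CD133+ GBM neurospheres were screened at several concentrations; hits were retested in those lines plus three slower-growing GBM lines, using 48-hour treatment and ATP-based viability.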

astro = experiment: as above; conditions: viability, ATP luminescence, 48 h; series mostly up to 45.9 µM
Outline: as §3

[2] = at 45.9 µM (top of the series), tumour line B
[3] = at 45.9 µM (top of the series), tumour line D
[4] = at 46 µM (top of the series), tumour line A
[5] = at 46.1 µM (top of the series), tumour line C
[6] = at 20 µM (top of the series), tumour line C
[7] = at 21.2 µM (top of the series), tumour line B
[8] = at 21.2 µM (top of the series), tumour line D
[9] = at 21.3 µM (top of the series), tumour line A
% is set by controls: 0 for no effect and ±100 for the full control effect.

O=C(O)CC(O)C(=O)O (configuration not stated)
inactive: Potency (MCC-26) | Potency (MKL-1) | Potency (MKL-2) | Potency (UISO) | Potency (WaGa) | Potency (C33A) | Potency (CAOV3) | Potency (CASKI) | Potency (Es-2) | Potency (HeLa) | Potency (Hek293T) | Potency (JEG-3) | Potency (OV90) | Potency (PA-1) | Potency (SKOV3) | Potency (Tov-21-G) | Potency (Tov112D) | activity, negative = cell killing [1, 2] -10.7% | activity, negative = cell killing [1, 3] -4.49% | activity, negative = cell killing [1, 4] -24.7% | activity, negative = cell killing [1, 5] -13.6% | Potency (astro)

C[C@@H]1C[C@H]2[C@@H]3C[C@H](F)C4=CC(=O)C=C[C@]4(C)[C@@]3(F)[C@@H](O)C[C@]2(C)[C@@]1(O)C(=O)CO
inactive: Potency (MCC-26) | Potency (MKL-1) | Potency (MKL-2) | Potency (UISO) | Potency (WaGa) | Potency (C33A) | Potency (CAOV3) | Potency (CASKI) | Potency (Es-2) | Potency (HeLa) | Potency (Hek293T) | Potency (JEG-3) | Potency (OV90) | Potency (PA-1) | Potency (SKOV3) | Potency (Tov-21-G) | Potency (Tov112D) | activity, negative = cell killing [1, 6] 17.9% | activity, negative = cell killing [1, 7] -15.7% | activity, negative = cell killing [1, 8] -7.98% | activity, negative = cell killing [1, 9] -20.6% | Potency (astro)

CCN(CC)CCOC(=O)C1(C2CCCCC2)CCCCC1
inactive: Potency (MCC-26) | Potency (MKL-1) | Potency (MKL-2) | Potency (UISO) | Potency (WaGa) | Potency (C33A) | Potency (CAOV3) | Potency (CASKI) | Potency (Es-2) | Potency (HeLa) | Potency (Hek293T) | Potency (JEG-3) | Potency (OV90) | Potency (PA-1) | Potency (SKOV3) | Potency (Tov-21-G) | Potency (Tov112D)

CCOc1ccc2ccccc2c1C(=O)N[C@@H]1C(=O)N2[C@@H]1SC(C)(C)[C@@H]2C(=O)O
inactive: Potency (MCC-26) | Potency (MKL-1) | Potency (MKL-2) | Potency (UISO) | Potency (WaGa) | Potency (C33A) | Potency (CAOV3) | Potency (CASKI) | Potency (Es-2) | Potency (HeLa) | Potency (Hek293T) | Potency (JEG-3) | Potency (OV90) | Potency (PA-1) | Potency (SKOV3) | Potency (Tov-21-G) | Potency (Tov112D) | activity, negative = cell killing [1, 6] 10.1% | activity, negative = cell killing [1, 7] -3.6% | activity, negative = cell killing [1, 8] -26.3% | activity, negative = cell killing [1, 9] -12.7% | Potency (astro)

CC1(C)Oc2ccc(C#N)cc2[C@@H](N2CCCC2=O)[C@@H]1O
inactive: Potency (MCC-26) | Potency (MKL-1) | Potency (MKL-2) | Potency (UISO) | Potency (WaGa) | Potency (C33A) | Potency (CAOV3) | Potency (CASKI) | Potency (Es-2) | Potency (HeLa) | Potency (Hek293T) | Potency (JEG-3) | Potency (OV90) | Potency (PA-1) | Potency (SKOV3) | Potency (Tov-21-G) | Potency (Tov112D) | activity, negative = cell killing [1, 2] -7.82% and 2.52% | activity, negative = cell killing [1, 3] -4.19% and -0.466% | activity, negative = cell killing [1, 4] -32.5% and -12.3% | activity, negative = cell killing [1, 5] -7.78% and -4.72% | Potency (astro)

Cc1cc2c(cc1S(N)(=O)=O)S(=O)(=O)CCC2
inactive: Potency (MCC-26) | Potency (MKL-1) | Potency (MKL-2) | Potency (UISO) | Potency (WaGa) | Potency (C33A) | Potency (CAOV3) | Potency (CASKI) | Potency (Es-2) | Potency (HeLa) | Potency (Hek293T) | Potency (JEG-3) | Potency (OV90) | Potency (PA-1) | Potency (SKOV3) | Potency (Tov-21-G) | Potency (Tov112D) | activity, negative = cell killing [1, 6] 4.86% | activity, negative = cell killing [1, 7] -8.12% | activity, negative = cell killing [1, 8] 3.88% | activity, negative = cell killing [1, 9] -0.554% | Potency (astro)
